Source: PubChem BioAssay
HCV inh: HCV inhibition; Huh7.5.1 HCVcc-Cre infection, luciferase reporter, 44 h; Potency, µM (doses to about 41.8 µM), without a hit: at the highest dose activity change, negative = inhibition, hits mostly inhibitors; actives 3.4% (n = 340,000); AID 651820; active means well fitted inhibition curve with a large enough effect; inconclusive means small, poorly fitted or top-dose-only effect, or another doubt; inactive means no such curve, though single readings can be large or run the other way; further: potency means the concentration at half of the fitted maximal effect; on the % scale 0 is the no-effect control and ±100 the full control effect
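Antiviral activity was scored by luciferase reporter output from cells infected with HCVcc-Cre (~0.5 moi) in presence of compound, 44 h infection period, cells seeded 1,000/well 4 h prior.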
Lassa entry inh: Lassa virus entry inhibition; Lassa virus pseudotype entry inhibition, cell reporter; Potency, µM (highest dose often 37.9 µM), for inactives: at the top dose activity change, negative = inhibition, usual class: inhibitors; actives 1.2% (n = 300,000); AID 540256; calls by dose curve; tested in HEK293 cells; further: potency means the concentration at half of the fitted maximal effect; on the % scale 0 is the no-effect control and ±100 the full control effect; nearly all actives have a fitted effect of over 50% in size
Shiga toxin inh: inhibitors of Shiga toxin in Vero cells; Vero cells, Shiga toxin protein synthesis inhibition reporter; inhibition, % at 38.7 µM; actives 9.2% (n = 290,000); AID 2315; in the data active means inhibition mostly above about 28%, no sharp cut-off; inactive means mostly below about 43%; further: 0% is about no effect
FMDV antiviral: antivirals against foot and mouth disease virus | FMDV antiviral cell-based qHTS | Potency, µM (highest dose often 57.9 µM), for the others: at the top dose activity change, negative = inhibition, usual class: inhibitors | actives 1.2% (n = 410,000) | AID 1159524; calls by dose curve; tested in HEK293T cells; further: read-out not given here; potency means the concentration at half of the fitted maximal effect; on the % scale 0 is the no-effect control and ±100 the full control effect; nearly all actives have a fitted effect of over 45% in size
Cycloheximide cs: affects cycloheximide protein synthesis inhibition readout, counter-screen; cell reporter, cycloheximide protein synthesis inhibition counterscreen; max response, %; AID 2314; actives 12% (n = 300,000); in the data active means max response mostly above about 13%, no sharp cut-off; inactive means mostly below about 14%; further: read at 38.3 µM for the half of the compounds with a filed dose; 0% is about no effect
MARV entry inh: blocks Marburg virus binding to or entry into cells; AID 540276; Marburg virus pseudotyped entry inhibition, cell reporter; actives 1.8% (n = 300,000); Potency, µM (series often up to 37.8 µM), for inactives: at the top dose activity change, negative = inhibition, hits mostly inhibitors; calls by dose curve; tested in HEK293 cells; further: potency means the concentration at half of the fitted maximal effect; on the % scale 0 is the no-effect control and ±100 the full control effect
* = called active by the depositor; ? = inconclusive; . = no result given; [ ] = dose if it differs, or a comment. An excerpt weighted towards active compounds, which were near 13% of everything screened.

SMILES	HCV inh	Lassa entry inh	Shiga toxin inh	FMDV antiviral	Cycloheximide cs	MARV entry inh
N/C(=N\OC(=O)c1ccc([N+](=O)[O-])cc1)c1cccnc1	2.6%	10.6%	116.6*	11.8%	13.8*	8.0%
COCC1CCN(C(=O)c2cc(COc3cncc(Cl)c3)on2)C1 (centres undefined)	-1.0%	.	-3.2	-16.2%	-3.5	.
CCn1ccnc1CNC(=O)c1ccc2oc(CCCc3ccccc3)nc2c1	?	.	32.3*	0.8%	18.9*	.
CN(C)c1ccc(/C=N/NC(=O)c2sccc2-n2cccc2)cc1	12.9%	20.0%	98.0*	62.9%	38.7*	18.8%[46.1 µM]
CCC(=O)Nc1ccc(NC(=S)NC(=O)Cc2ccccc2)cc1	-5.8%	-22.0%	-2.0	4.4%	-2.6	?
Cc1ccc(C(=O)N2CCc3ccccc3C2)cc1S(=O)(=O)N1CCOCC1	1.6%	-7.1%	-2.2	-5.6%	7.6	?
CC(NCc1cccc(OCc2ccccc2)c1)C(O)c1ccccc1 (centres undefined)	?	.	-9.7	?	-2.4	.
O=C(CSc1ccccc1)N1CCc2ccccc21	16.6%	-0.5%	93.1*	18.1%	31.3*	5.0%[46.1 µM]
Cc1ccc(NC(=O)CSc2nccc(=O)[nH]2)c(S(=O)(=O)N2CCOCC2)c1	2.2%	-4.0%	9.8	0.0%	-4.6	0.8%
COc1cccc(C(=O)Nc2ccc3ccccc3c2)c1	?	?	.	-49.2%	40.2*	?
COC(=O)N1CCN(c2ccc(C)c(C)c2)CC1	.	.	64.5	.	22.9*	.
O=C(O)/C=C/C(=O)Nc1ccc2c(c1)C(=O)c1ccccc1C2=O	9.1%	.	134.7*	42.1%	62.2*	.
CC(C)C(=O)N1CCN(c2ccc(NC(=O)c3ccc([N+](=O)[O-])o3)cc2)CC1	?	-17.3%	53.4	-21.4%	40.4*	20.9%[46.1 µM]
CCN(CC)C(=O)COC(=O)C1=NN(c2cc(C)ccc2C)C(=O)CC1	18.6%	9.6%	-4.1	7.6%	3.4	9.4%[46.1 µM]
CC1CCCN(C(=O)CNC(=O)Cn2ccc3ccccc3c2=O)C1 (centres undefined)	5.6%	.	2.1	-24.7%	7.1	-0.2%
COC(=O)COc1ccc2cc(-c3ccc(OC)cc3)c(=O)oc2c1	-1.6%	.	-6.0	12.0%	1.8	.
COc1ccc(-c2nc3ccccc3n3c(-c4ccccc4)c4c(=O)n(C)c(=O)n(C)c4c23)cc1	.	?	.	-14.0%	.	14.2%[46.1 µM]
Cc1ccc(CSc2nnc(-c3ccncc3)n2N)cc1	15.0%	11.0%	17.8	-6.6%	7.7	3.3%
COc1c(F)c(F)c(C(=O)Nc2ccc(N3CCN(C(C)=O)CC3)c(Cl)c2)c(F)c1F	?	-16.9%	-6.4	?	0.4	?
COC(=O)[C@H](Cc1ccccc1)NC(=O)N1CCCCC1	15.8%	?	34.5	29.9%	7.9	?
Cc1nc(SCC(=O)N2CCc3ccccc32)n[nH]1	-10.0%	15.5%	41.1	40.1%	33.1*	7.4%
COc1cccc(OC)c1OCCCCN1CCC(Cc2ccccc2)CC1	11.2µM*	?	-10.5	-28.0%	-4.4	?
O=C(CSc1nnc(CNC(=O)c2cccc(C(F)(F)F)c2)o1)NCC1CCCO1 (centres undefined)	6.4%	1.1%	-2.5	5.2%	-1.2	?
O=C(/C=C1\SC(=O)N(CC(=O)Nc2ccc(F)cc2)C1=O)Nc1ccc(Cl)cc1	-6.3%	-2.4%	85.9*	23.4%	31.7*	5.9%
COc1ccc(Cl)cc1C(=O)NNC(=S)NC1CCCCC1	17.4%	-2.2%	1.1	-20.3%	9.5	2.1%[46.1 µM]
SMILES	HCV inh	Lassa entry inh	Shiga toxin inh	FMDV antiviral	Cycloheximide cs	MARV entry inh
Cc1ccc(SCc2nc(-c3ccccc3)no2)cc1	-1.1%	23.0%	11.9	-1.8%	27.7*	4.6%
CCc1nnc(NC(=O)CCC(=O)N2CCN(Cc3ccc(Cl)cc3)CC2)s1	?	-29.3%	-15.5	?	-4.0	-23.7%
CCOc1ccc(N2C(=O)CC(SCCN)C2=O)cc1 (centres undefined)	10.0%	12.2%	76.2*	12.7%	30.7*	-5.2%
COc1cc(/C=N\NC(=O)c2ccc(C)nc2)ccc1OC(=O)c1ccc2c(c1)OCO2	-9.1%	.	10.8	12.5%	14.9	.
Cc1ccccc1OC(C)C(=O)N1CCC(Cc2ccccc2)CC1 (centres undefined)	?	6.2%[46.1 µM]	-13.8	-24.7%	-3.0	-19.2%[46.1 µM]
N/C(=N\OC(=O)c1cccc(Cl)c1)c1ccccn1	-4.7%	7.94µM*	45.9	-57.4%	42.1*	3.66µM*
